# High-throughput results: PubChem, National Center for Advancing Translational Sciences (NCATS)
# HCMV inh – qHTS Assay for inhibitors of the human cytomegalovirus (HCMV). HFF cells, HCMV-luciferase reporter, 72 h; stronger effect = lower value. activity change, negative = inhibition, % at 57.5 µM. 4.5% of 410,000 active. AID 1259415, 2018; in the data active = activity change below about -60%; inconclusive = no clear call, values can overlap the other calls; inactive = above about -39%
#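 Luciferase read-out from HCMV-luciferase-infected HFFs (MOI 1 PFU/cell) 72 h post infection at 37C; compounds added after 16 h cell attachment; activity normalized between buffer-only basal and Salinomycin (10uM) inhibitor controls.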
# Pf growth 96h – Primary qHTS for delayed death inhibitors of the malarial parasite plastid, 96 hour incubation; P. falciparum luciferase reporter growth, 96 h; Potency, µM (doses to about 28.7 µM), for inactives: at the highest dose activity change, negative = inhibition, usual class: inhibitors; 6.9% of 320,000 active; also: potency is read from the fitted curve at half-maximal effect
#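 Two parasite generations (96 h, 37 C, 5% CO2) of compound exposure in infected erythrocytes (0.05% parasitemia, 2% hematocrit). Luciferase-reporter P. falciparum; decreased luminescence indicates inhibited growth, aimed at apicoplast-acting delayed death.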
# Marburg entry inh – qHTS for inhibitors of binding or entry into cells for Marburg Virus | Marburg virus pseudotyped entry inhibition, cell reporter | Potency, µM (titrated, usually from 37.8 µM), inactives show at the top dose activity change, negative = inhibition, usual class: inhibitors | AID 540276, 2011 | 1.8% of 300,000 active; calls by dose curve; tested in HEK293 cells; also: potency is read from the fitted curve at half-maximal effect
# Pf growth 48h – Primary qHTS for delayed death inhibitors of the malarial parasite plastid, 48 hour incubation; 5.9% of 310,000 active; P. falciparum luciferase growth in erythrocytes, 48 h; Potency, µM (highest dose often 28.7 µM), without a hit: at the top dose activity change, negative = inhibition, hits mostly inhibitors; also: potency is read from the fitted curve at half-maximal effect
#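 Read-out is firefly luciferase luminescence from an integrated reporter in P. falciparum, so falling signal marks reduced parasite growth. Infected erythrocytes were at 2% hematocrit and 0.1% parasitemia (final) in Albumax-supplemented RPMI 1640.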
# HCV inhibitor – qHTS Assay for Inhibitors of Hepatitis C Virus (HCV). 3.4% of 340,000 active. Potency, µM (doses to about 41.8 µM), inactives show at the top dose activity change, negative = inhibition, hits mostly inhibitors. Huh7.5.1 HCVcc-Cre infection, luciferase reporter, 44 h. AID 651820, 2012; also: potency is read from the fitted curve at half-maximal effect
#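 Reporter virus HCVcc-Cre (~0.5 moi) infects cells exposed to compound; seeding density 1,000 cells/well with 4 h settling beforehand. Luminescence, 15 sec read, taken 44 h post-infection following a 15 min RT substrate incubation.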
# LASV entry inh – qHTS for Inhibitors of binding or entry into cells for Lassa Virus; 1.2% of 300,000 active; Potency, µM (titrated, usually from 37.9 µM), for inactives: at the top dose activity change, negative = inhibition, most hits filed as inhibitors; AID 540256, 2011; Lassa virus pseudotype entry inhibition, cell reporter; calls by dose curve; tested in HEK293 cells; also: potency is read from the fitted curve at half-maximal effect; nearly all actives have a fitted effect of over 50% in size
# * = called active by the depositor; ? = inconclusive; / = no result shown; [ ] = another dose, or the depositor's remark. Only some compounds are listed: those with a hit (about 14% of all), similar ones and a draw of the others. Unless noted, calls follow the shape of the dose curve; as a rule, active = well fitted inhibition curve with a large enough effect; inconclusive = small, poorly fitted or top-dose-only effect, or another doubt; inactive = no such curve, though single readings can be large or run the other way. % is scaled to controls: 0 for no effect and ±100 for the full control effect.
SMILES,HCMV inh,Pf growth 96h,Marburg entry inh,Pf growth 48h,HCV inhibitor,LASV entry inh
CCN(CC)CCCNC(=O)c1ccc(-c2nc(CN3CCc4ccccc43)c(C)o2)cc1,-36,/,/,/,/,-26%[46.1 µM]
O=C(O)/C=C/c1cn(-c2ccccc2)nc1-c1cccc([N+](=O)[O-])c1,-19,-13%,0%,-16%,18%,/
COc1ccc(CC(=O)NC2CC(=O)N(c3cccc(F)c3)C2)cc1 (stereo not drawn),?,/,/,/,/,4%[46.1 µM]
N#Cc1c(CSCC(=O)O)cc(=O)n2c1[nH]c1ccccc12,11,-4%,/,6%,1%,/
Fc1ccc(NC(=S)N2CCN(c3cccc(C(F)(F)F)c3)CC2)cc1,?,3%,?,0%,-13%,?
CC(=O)c1cccc(NC(=S)N2CCN(CCN3C(=O)c4cccc5cccc(c45)C3=O)CC2)c1,-79*,32%,?,-6%,?,4%[46.1 µM]
Cc1cc(C)c(NC(=O)OCCN2CCOCC2)c(C)c1,29,0.23µM*,-1%,2%,17%,-2%
COc1cccc(CNC(=O)Cc2ccc(OC)c(S(=O)(=O)N3CCOCC3)c2)c1,-32,?,25%,?,6%,?
Cc1ccc(Cl)cc1N1CCN(C(=O)c2cnc(N3CCOCC3)c3ccccc23)CC1,-36,/,/,/,/,?
Cn1c2ccccc2c2cnn(CC(=O)Nc3ccccc3C(F)(F)F)c(=O)c21,20,/,5%[46.1 µM],/,/,?
O=C(Nc1ccc(F)cc1)C(c1ccccc1OC(F)(F)F)N1CCN(C(=O)c2ccco2)CC1 (stereo not drawn),29,/,/,/,/,/
CCOC(=O)/C=C/C(=O)Nc1ccc(S(=O)(=O)Nc2cc(OC)nc(OC)n2)cc1,-17,/,/,/,/,/
CC1=Nc2ccccc2N=C(NC(=O)CN2CCN(c3ccccc3)CC2)C1c1ccccc1 (stereo not drawn),-14,?,?,5.9µM*,0%,-1%[46.1 µM]
O=C(O)c1ccc(NC(=S)Nc2ccc(S(=O)(=O)Nc3ccccn3)cc2)cc1,-21,/,-2%[46.1 µM],/,5%,?
COc1ccc(Cl)cc1NC(=O)CCNS(=O)(=O)c1cccc2nonc12,37,10µM*,-4%[46.1 µM],27%,-13%,-9%[46.1 µM]
O=C(NC(=S)NNC(=O)c1ccccc1O)c1ccccc1,119,?,-13%[46.1 µM],?,-21%,-13%[46.1 µM]
O=C(NCCCN1CCOCC1)c1ccc2c(c1)N(Cc1ccccc1)C(=O)c1ccccc1S2,0,?,/,1%,10%,2%[46.1 µM]
CC(=O)Nc1ccc(NC(=O)CSc2nc3ccccc3nc2N2CCC(C)CC2)cc1,-7,-2%,1%[46.1 µM],?,-7%,?
COc1ccc(NC(=O)[C@H](CCS(C)(=O)=O)N2Cc3ccccc3C2=O)c(OC)c1,?,9.3µM*,7%,/,21%,/
CCCCN1C=CC(=C2C(=O)c3ccccc3C2=O)C=C1,-88*,?,?,-73%,-10%,?
O=C(O)C1=CC(=C(c2ccc(O)c(C(=O)O)c2)c2ccc(O)c(C(=O)O)c2)C=CC1=O,/,93%,0.44µM*,-30%,8%,?
Nc1nc(N2C(=O)C3CC=CCC3C2=O)nn1-c1ccccc1 (stereo not drawn),-28,2.9µM*,-17%,?,3%,4%
O=C1C(=O)N(C2CCN(C(=O)c3ccccc3Cl)CC2)CCN1Cc1ccc(F)cc1,-5,/,/,/,/,15%[46.1 µM]
CN(C)c1ccc(C(CC(=O)c2ccccc2)C2CCCCC2=O)cc1 (stereo not drawn),-27,10µM*,19%[46.1 µM],1%,13%,1%
CCOCCc1nn2c(=O)cc(COC(=O)c3ccc(NC(=O)c4cccs4)cc3)nc2s1,6,/,/,/,/,?
SMILES,HCMV inh,Pf growth 96h,Marburg entry inh,Pf growth 48h,HCV inhibitor,LASV entry inh
O=C(CCl)N(c1ccccc1)c1ccccc1,-98*,4.1µM*,?,1.7µM*,8.9µM*,?
CC(C)(C)c1ccccc1NC(=S)NC1CCCCC1,-1,9.3µM*,?,?,?,-11%
CCOc1cc(OCC)cc(C(=O)N2CCC[C@H]2C(=O)N2CCC[C@H]2C(=O)N[C@H](C)c2ccccc2)c1,-4,/,/,/,/,/
Fc1ccc(CNc2nc(-c3cccnc3)nc3ccccc23)cc1,18,?,?,12µM*,11µM*,-1%[46.1 µM]
COc1ccc(NS(=O)(=O)c2ccc(N3CCCC3)c(NC(=S)Nc3ccc(SC(F)F)cc3)c2)cc1,-28,13µM*,?,?,22µM*,?
O=C(NNC(=S)Nc1ccc(Cl)c(Cl)c1)c1ccccn1,-82*,?,/,2.3µM*,4.5µM*,/
CCCn1c(=N)n(CC(=O)c2ccc(OCC(=O)OC)cc2)c2ccccc21,-96*,/,/,/,?,/
O=C(CN1CCOCC1)NCc1ccccc1,34,?,11%,9%,-3%,4%
Nc1nc(N)c2[nH]cnc2n1,/,/,/,/,6.3µM*,/
O=C(NCc1nc(-c2ccc(C(F)(F)F)cc2)no1)Nc1ccc(OC(F)(F)F)cc1,-97*,-9%,?,-23%,?,?
COC(=O)c1c(N)sc(C(=O)NCCc2ccccc2)c1C,?,0%,5µM*,140%,?,?
COc1ccc(/C=N/Nc2nc(C(=O)O)cs2)cc1,30,0%,/,159%,15%,/
Cc1ccc(CN(c2ccc(C(=O)N3CCc4ccccc4C3)cc2)S(C)(=O)=O)cc1,-34,/,0%,-29%,10µM*,?
C[C@H]1CC2C3CCC4=CC(=O)C=C[C@]4(C)[C@@]3(Cl)[C@@H](O)C[C@]2(C)[C@@]1(O)C(=O)CO (stereo partly drawn),/,/,6%,/,/,-10%
CCC(=O)NN1CCN(c2ccncc2S(=O)(=O)N2CCCCC2)CC1,1,16%,/,6%,-5%,/
Cc1ccc(NCc2ccccc2O)cc1,24,/,26%,3%,?,-24%
Cc1ccc(C2(c3ccccc3)NC(=O)N(CC(=O)N3CC(=O)Nc4ccccc43)C2=O)cc1C (stereo not drawn),-10,3.7µM*,/,2.3µM*,?,/
N=c1sccn1CC(=O)NCc1ccc(Cl)cc1Cl,-35,?,13µM*,23%,-9%,8%[46.1 µM]
CCCOc1ccc(NC(=O)CC2C(=O)N(C)C(=S)N2Cc2cccs2)cc1 (stereo not drawn),-11,?,?,12µM*,?,?
COc1ccccc1C(=O)Nc1cccc(C(=O)OCc2cc(=O)n3c4c(sc3n2)CCCC4)c1,?,/,/,/,/,1%[46.1 µM]
O=C(/C=C/c1ccccc1)CC(O)(c1ccccc1)C(F)(F)F (stereo not drawn),-102*,?,?,/,?,?
